AmpC inh detg – qHTS Inhibitors of AmpC Beta-Lactamase (assay with detergent) | P00811 | AmpC hydrolysis of nitrocefin, absorbance 480 nm, 0.01% Triton | Potency, µM (series often up to 114 µM), most hits filed as inhibitors | hit rate 0.041% among 370,000; note: nearly all actives have a fitted effect of over 25% in size
Target sequence (P00811 whole entry, looked up): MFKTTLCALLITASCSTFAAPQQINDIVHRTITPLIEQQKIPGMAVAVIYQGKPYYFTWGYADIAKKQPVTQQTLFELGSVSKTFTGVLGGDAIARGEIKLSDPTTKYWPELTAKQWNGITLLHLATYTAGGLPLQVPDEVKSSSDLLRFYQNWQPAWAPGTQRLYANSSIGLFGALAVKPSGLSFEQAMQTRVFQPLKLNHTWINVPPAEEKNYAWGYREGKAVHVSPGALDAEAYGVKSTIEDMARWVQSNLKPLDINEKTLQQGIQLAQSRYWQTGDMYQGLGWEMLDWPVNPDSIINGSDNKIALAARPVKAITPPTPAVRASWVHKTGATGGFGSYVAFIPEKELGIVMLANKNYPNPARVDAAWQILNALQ
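20 mM phosphate pH 7.0 + 0.01% (detergent screen) or 0.0001% Triton X-100; 5.3 nM AmpC reagent; cpd preinc 15 min RT; nitrocefin (800 uM stock) to start; A480 q20 s × 4 min; Activity was normalised to no-enzyme and no-compound control wells.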
FMDV inh – High Throughput Screening for Foot and Mouth Disease Virus Antivirals; FMDV antiviral cell-based qHTS; Potency, µM (top dose mostly 57.9 µM), usual class: inhibitors; hit rate 1.2% among 410,000; AID 1159524, 2015; calls by dose curve; tested in HEK293T cells; note: read-out not given here; nearly all actives have a fitted effect of over 45% in size
AmpC inh no detg – qHTS Inhibitors of AmpC Beta-Lactamase (assay without detergent); hit rate 0.52% among 330,000; AmpC nitrocefin hydrolysis, absorbance 480 nm, 0.0001% Triton; P00811; Potency, µM (highest dose often 57.1 µM), usual class: inhibitors; note: nearly all actives have a fitted effect of over 20% in size
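AmpC (5.3 nM in the dispensed reagent) in 20 mM phosphate pH 7.0 with 0.01% (detergent screen) or 0.0001% Triton X-100 was preincubated with compounds for 15 min at room temperature. Nitrocefin was then added from an 800 uM solution, and hydrolysis was followed at 480 nm.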
AMA1-RON2 inh – qHTS for Inhibitors of AMA1-RON; Towards Development of Antimalarial Drug Lead: Primary Screen. Plasmodium falciparum AMA1 (3D7) - RON2 peptide interaction. AID 720542, 2013. hit rate 0.2% among 360,000. Potency, µM (top dose mostly 58.2 µM), hits mostly inhibitors. AlphaScreen AMA1-biotinylated RON2 peptide binding; note: nearly all actives have a fitted effect of over 45% in size
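AMA1 (3D7) with his tag at 25 nM final met compounds first, then biotinylated RON2 peptide at 25 nM; detection used donor plus acceptor beads, 10 µg/mL apiece, read by AlphaScreen after 30 min at room temperature.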
Sm TGR inh – qHTS Assay for the Inhibitors of Schistosoma Mansoni Peroxiredoxins; Schistosoma mansoni thioredoxin glutathione reductase (TGR), Q962Y6; Potency, µM (doses to about 114 µM), usual class: inhibitors; purified TGR, DTNB reduction, TNB absorbance 405 nm; hit rate 3% among 360,000; AID 485364, 2010; note: nearly all actives have a fitted effect of over 60% in size
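TGR 20 nM + NADPH 100 uM (dispensed conc.), cpd preinc 15 min RT; start with NADPH (500 uM addition) then DTNB (15 mM addition). Kinetic TNB absorbance, 405 nm filter. Four-parameter Hill fit across titration.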
Large screens that a line does not name were inactive. Only some compounds are listed: those with a hit (about 4.1% of all), similar ones and a draw of the others. Unless noted, calls come from the whole dose curve; as a rule, active = well fitted curve in the direction sought with a large enough effect; inconclusive = small, poorly fitted or top-dose-only effect, or another doubt; inactive = no such curve, though single readings can be large; an effect the other way counts as inactive or inconclusive.

COc1ccc(CNC(=O)/C=C/C(=O)O)cc1OC	Sm TGR inh inconclusive
O=C1CC(/C=C/c2ccco2)=Nc2ccccc2N1	AmpC inh detg inconclusive, Sm TGR inh 45µM
CCCCn1c(SCC(=O)Nc2cccc(OC)c2)nc2ccsc2c1=O	none (no result: AmpC inh no detg, AMA1-RON2 inh)
CN1CCN(Cc2nc(N)nc(Nc3ccc4c(c3)OCCO4)n2)CC1	none
CCc1ccc(NC(=O)CSc2ccc(-c3sc(-c4ccccc4)nc3C)nn2)cc1	none (no result: AmpC inh no detg, AMA1-RON2 inh)
Cc1oc(-c2ccc(Cl)cc2)nc1CN1CCC(C(=O)NCCCN2CCN(c3cccc(Cl)c3)CC2)CC1	FMDV inh 25µM, Sm TGR inh inconclusive (no result: AmpC inh no detg, AMA1-RON2 inh)
COc1cccc(CN2C(=O)NC(C)(C3CCN(Cc4cc(Cl)ccc4O)CC3)C2=O)c1OC (stereo not drawn)	none (no result: AmpC inh detg, AmpC inh no detg, AMA1-RON2 inh, Sm TGR inh)
COc1ccc(C(=O)Nc2ccc3c(c2)CCCN3S(=O)(=O)c2ccc(C)cc2)c(OC)c1	none (no result: AmpC inh no detg, AMA1-RON2 inh)
COc1ccc(-c2cn[nH]c2-c2ccc(OCc3ccc([N+](=O)[O-])cc3)cc2O)cc1OC	FMDV inh 16µM
Cc1nc([N+](=O)[O-])c(Br)n1CC(=O)c1cccc([N+](=O)[O-])c1	FMDV inh 32µM, Sm TGR inh 2µM
O=C1NC(=O)C(=Cc2ccc(-c3cc(Cl)ccc3[N+](=O)[O-])o2)C(=O)N1	FMDV inh 20µM, Sm TGR inh 32µM
COC(=O)c1ccc(N2C(=O)CC(N3CCC(n4c(=O)[nH]c5ccccc54)CC3)C2=O)cc1 (stereo not drawn)	AmpC inh detg inconclusive, FMDV inh inconclusive, Sm TGR inh 35µM
Cc1nc2ccc(NC(=O)c3cccc(S(=O)(=O)N4CC(C)OC(C)C4)c3)cc2s1 (stereo not drawn)	FMDV inh 20µM
CC(=O)N1CCc2nc3sc(C(=O)c4ccc(F)cc4)c(N)c3c(C(F)(F)F)c2C1	FMDV inh inconclusive (no result: AmpC inh no detg, AMA1-RON2 inh)
CCCCCCCC/C=C\CCCCCCCC(N)=O	none (no result: AmpC inh detg, AmpC inh no detg, AMA1-RON2 inh, Sm TGR inh)
Cc1nc2ccc(NC(=O)N(C)c3ccccc3)cc2s1	AmpC inh detg inconclusive
CC1(C)CC(=O)C(CS(=O)(=O)c2ccccc2)=C(Cl)C1	Sm TGR inh 7.1µM
COCCN1CCn2c(nc3cc(NC(C)=O)ccc32)C1	Sm TGR inh 14µM
COCCn1c(-c2ccc(-c3ccccc3Cl)o2)nc2c1c(=O)[nH]c(=O)n2CC(C)C	Sm TGR inh 32µM
C=C1C(O)[C@@H]2O[C@]3(CC[C@H](/C=C/C(C)[C@@H]4CC(C)=CC5(O[C@H](C[C@@](C)(O)C(=O)O)CCC5O)O4)O3)CC[C@H]2O[C@@H]1C(O)CC(C)[C@H]1OC2(CCCCO2)CCC1C (stereo partly drawn)	FMDV inh 1µM (no result: AmpC inh detg, Sm TGR inh)
Cc1cn2c(-c3ccc(Cl)cc3)nnc2s1	AmpC inh no detg 20µM
COCc1cc(C)n(CC(=O)Nc2ccc(NC(C)=O)cc2)c(=O)c1C#N	none (no result: AmpC inh no detg, AMA1-RON2 inh)
CCOc1ccc(NC(=O)Cn2cc(C(=O)c3ccc(OC)cc3)c(=O)c3cc4c(cc32)OCO4)cc1	none (no result: AmpC inh no detg, AMA1-RON2 inh)
COc1ccc(CNC(=O)C(C)n2ccc3cc(S(=O)(=O)N4CCCC4)ccc32)cc1OC (stereo not drawn)	none (no result: AmpC inh no detg, AMA1-RON2 inh)
CC(C)CN1CCN(C(=O)CCc2nnc(Cc3c[nH]c4ccccc34)o2)[C@@H](C)C1=O	Sm TGR inh 20µM
COn1c2c(c3c4nonc4ccc31)CCCC2	Sm TGR inh 28µM (no result: FMDV inh)
CNC(CC(=O)O)C(=O)O (stereo not drawn)	none (no result: AmpC inh detg, AmpC inh no detg, AMA1-RON2 inh, Sm TGR inh)
O=C(Cc1coc2cc3c(cc12)CCC3)OCc1cc(=O)n2c(n1)sc1ccccc12	AmpC inh no detg 32µM
Cc1nnc(SCc2nc3sc4c(c3c(=O)[nH]2)CCCC4)n(N)c1=O	Sm TGR inh 14µM
On1c2c(c3c4nonc4ccc31)CCCC2	AmpC inh detg inconclusive, Sm TGR inh inconclusive (no result: FMDV inh, AMA1-RON2 inh)
CC(C)c1ccccc1NC(=O)Cn1c(/C=C/c2ccccc2)nc2ccccc21	none
Cc1ccc(N=Nc2cc(C)ccc2N)cc1	AMA1-RON2 inh 32µM
O=C(CCS(=O)(=O)Cc1ccccc1)N1CCN(c2ccccc2)CC1	none
CCS(=O)(=O)c1ncc(Cl)c(C(=O)N2CCN(c3cccc(Cl)c3)CC2)n1	FMDV inh 14µM, Sm TGR inh 7.1µM (no result: AmpC inh no detg, AMA1-RON2 inh)
FC(F)(F)c1cccc(NC(=S)NC(c2ccccc2)c2ccccc2)c1	FMDV inh 25µM
COCCN1CCn2c(nc3cc(NC(=O)Cn4nc(C)c5ccccc5c4=O)ccc32)C1	Sm TGR inh 25µM
C#CCSc1nncn1C(=O)/C=C/c1ccccc1	Sm TGR inh 71µM (no result: FMDV inh)
Cc1nc(N2CCCC2)c2c(C(=O)Nc3cccc(Cl)c3C)c(C)oc2n1	none (no result: AmpC inh no detg, AMA1-RON2 inh)
O=C(Cc1cccs1)NCCSc1c(-c2ccc(Cl)cc2)[nH]c2ccccc12	AmpC inh detg inconclusive, FMDV inh 22µM
Cc1ccc(-c2nnn(CC(=O)N(Cc3ccccc3F)C(C(=O)NC3CCCC3)c3ccncc3)n2)o1 (stereo not drawn)	Sm TGR inh 40µM
Cn1nnnc1SCC(=O)N1N=C(c2ccc(Cl)cc2)CC1c1ccco1 (stereo not drawn)	none (no result: AmpC inh detg, Sm TGR inh)
CCN(CC)S(=O)(=O)c1ccc(N2CCCCC2)c(NC(=O)/C=C/c2ccc(OC)c(OC)c2)c1	AmpC inh detg inconclusive
COCCNC(=O)C1(C)CCCN(C(=O)c2ccccc2F)C1 (stereo not drawn)	none (no result: AmpC inh detg, AmpC inh no detg, Sm TGR inh)
Cn1cnc(S(=O)(=O)N2CCC(C(=O)Nc3ccc(F)cc3F)CC2)c1	none (no result: AmpC inh no detg, AMA1-RON2 inh)
CC(C)Oc1ccc(CN2CCC2(C)C(=O)NCc2cccc3ccccc23)cc1 (stereo not drawn)	FMDV inh inconclusive (no result: AmpC inh detg, AmpC inh no detg, Sm TGR inh)
COc1cccc(CNC(=O)c2ccc3c(c2)N(C)C(=O)C2CCCCN32)c1 (stereo not drawn)	none (no result: AmpC inh no detg, AMA1-RON2 inh)
CN1CCCN(C(=O)[C@@H]2C[C@@H](Sc3nc4ccccc4[nH]3)CN2Cc2ccc(-c3ccccc3)cc2)CC1	none (no result: AmpC inh detg, AmpC inh no detg, AMA1-RON2 inh, Sm TGR inh)
O=C(N[C@@H](Cc1ccccc1)C(=O)O)c1ccncc1	none
O=C(CS(=O)c1ccccc1[N+](=O)[O-])Oc1ccc(Br)cc1 (stereo not drawn)	Sm TGR inh 25µM
CSc1cccc(NC(=S)N2CCC(N(C)C3CCCCCC3)CC2)c1	Sm TGR inh 50µM
COc1ccccc1C1CN(Cc2cnn(C)c2)Cc2ccccc2O1 (stereo not drawn)	none (no result: AmpC inh detg, AmpC inh no detg, AMA1-RON2 inh, Sm TGR inh)
COCC(=O)Nc1cc(C(=O)N2CCN(C)C(c3ccccc3)C2)c2c(c1)nc(-c1ccncc1)n2C (stereo not drawn)	none (no result: AmpC inh detg, AmpC inh no detg, AMA1-RON2 inh, Sm TGR inh)
Cc1ccccc1CN1CCc2nc(Nc3ccc4c(c3)OCCO4)ncc2C1	FMDV inh inconclusive (no result: AmpC inh no detg, AMA1-RON2 inh)
Cc1ccc(C(=O)O)cc1N1CCCC1=O	none
Cc1cc(N2CCN(c3nc4ccccc4s3)CC2)n2ncnc2n1	FMDV inh 11µM
c1csc(-c2nnc(NC3CCCCC3)c3ccccc23)c1	FMDV inh 40µM
Cc1cc(C)n(-c2ccc(C(=O)OC(C)C(=O)Nc3ccc(C(N)=O)cc3)cc2)n1 (stereo not drawn)	FMDV inh 35µM

Screening data deposited in PubChem by National Center for Advancing Translational Sciences (NCATS).
